APOBEC3G inh = blocks human APOBEC3G single-stranded DNA deamination; recombinant A3G, ssDNA deamination FAM/TAMRA fluorescence; inhibition, % at 20 µM; Q9HC16; 0.28% of 330,000 active;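 active = inhibition of at least 40% at 20 µM, with no more than 30% in the related APOBEC3A deaminase screen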;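 also: plate controls were DMSO wells with A3G for no effect and wells lacking A3G enzyme for full effect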
Target sequence (Q9HC16 whole entry, looked up): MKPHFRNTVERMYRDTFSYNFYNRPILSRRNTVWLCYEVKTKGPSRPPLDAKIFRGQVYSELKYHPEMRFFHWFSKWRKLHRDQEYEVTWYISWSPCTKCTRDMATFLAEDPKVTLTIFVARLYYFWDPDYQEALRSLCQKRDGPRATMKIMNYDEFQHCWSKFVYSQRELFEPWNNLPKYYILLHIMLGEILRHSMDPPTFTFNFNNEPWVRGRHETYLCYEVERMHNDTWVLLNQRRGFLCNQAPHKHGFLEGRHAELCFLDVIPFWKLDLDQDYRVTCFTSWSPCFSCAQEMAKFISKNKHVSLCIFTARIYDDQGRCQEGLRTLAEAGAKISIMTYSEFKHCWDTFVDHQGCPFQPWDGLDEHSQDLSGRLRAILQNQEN
A3A deaminase = blocks human APOBEC3A ssDNA deamination; P31941; recombinant A3A, FAM/TAMRA ssDNA deamination fluorescence; inhibition, % at 20 µM; 0.41% of 330,000 active;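 active = at least 40% inhibition at 20 µM here, with at most 30% in a related deaminase screen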;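 also: plate controls were A3A with DMSO for no effect and wells lacking A3A enzyme for full effect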
PABP polyA inh = blocks human PABP binding to poly(A) RNA. fluorescence polarization. calls only at 35 µM. 1% of 290,000 active. AID 2014;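 also: calls also rest on retests at 20 µM and on dose response follow-up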
PABP1 MLLE inh = blocks PAM2 peptide binding to the PABP1 MLLE domain; P11940; GST-MLLE / FITC-PAM2 fluorescence polarization; inhibition, % at 20 µM; 0.36% of 360,000 active; in the data active = inhibition above about 35%, passing the limit was not always enough;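 also: plate controls were DMSO wells with GST-MLLE for no effect and wells lacking GST-MLLE protein for full effect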
PHOSPHO1 block = inhibitors of human PHOSPHO1 phosphatase; Q8TCT1; recombinant PHOSPHO1, absorbance phosphatase assay; inhibition, % at 13.3 µM; 1.1% of 290,000 active; in the data active = inhibition above about 60%
eIF4H FP inh = inhibitors of RNA binding by human eIF4H; eIF4H fluorescence polarization binding assay; AID 2012; inhibition, % at 35 µM; 0.94% of 290,000 active; Q15056;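 also: calls also rest on retests at 20 µM and on dose response follow-up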
A3G conf = confirmation of human APOBEC3G DNA deaminase inhibitors; inhibition, % at 20 µM; recombinant A3G ssDNA deaminase, UDG/FAM-TAMRA fluorescence; shares compounds with APOBEC3G inh; 72% of 890 active;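 active = inhibition reaching a set limit in any replicate at 20 µM, the limit being 80% of the first screen's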
UDG ctr A3G = E. coli UDG inhibition in APOBEC3G counter-screen; shares compounds with APOBEC3G inh; UDG counterscreen, FAM/TAMRA oligo fluorescence; inhibition, % at 20 µM; 710 tested, under 10 active;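 active = compounds giving 40% or more inhibition at 20 µM in any one of the three replicates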;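 also: plate controls were DMSO wells with UDG and oligo for no effect and DMSO wells lacking both for full effect; inhibitors lower the FAM signal released by uracil excision and alkaline cleavage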
Numbers without * were called inactive; i = inactive; / = not tested or not shown. An excerpt weighted towards active compounds, which were near 2.6% of everything screened. Unless noted, no rule for the calls is given here.

SMILES	APOBEC3G inh	A3A deaminase	PABP polyA inh	PABP1 MLLE inh	PHOSPHO1 block	eIF4H FP inh	A3G conf	UDG ctr A3G
COc1ccc(/C=N/n2c(-c3n[nH]c4c3CCC4)n[nH]c2=S)cc1OC	48*	0	i	-29	14	-8	61*	-3
O=C(NC1CCCCC1)c1cccc2c(-c3ccc(F)c(F)c3)coc12	/	/	/	8	/	/	/	/
COc1ccc(-n2c(=S)[nH]c3c(sc(=S)n3-c3ccccc3)c2=O)c(OC)c1	44*	3	i	31	34	4	36*	-3
O=C1C=C(O)c2[nH]c(=O)ccc2C1=O	/	/	/	10	/	/	/	/
O=C(NCc1ccccc1Cl)c1ccc(S(=O)(=O)Nc2cccc(C(F)(F)F)c2)cc1	-1	0	i	3	-2	0	/	/
CCN(CC)c1ccc(NC(=O)c2ccccc2)cc1S(=O)(=O)Nc1ccccc1OC	50*	4	i	27	95*	1	48*	1
Cc1ccccc1-n1ncc(C(C)NS(=O)(=O)c2sccc2C)c1C (stereo not given)	-2	6	i	8	29	-7	/	/
COc1cc(C2C(C#N)=C(SC)NC3=C2C(=O)CCC3)ccc1O (stereo not given)	-4	3	i	18	0	-1	/	/
CSc1nc2c(c(=O)[nH]1)C(c1ccccc1)C1=C(CC(C)(C)CC1=O)N2 (stereo not given)	-3	-2	i	4	8	-18	/	/
COc1ccc(NC(=O)CSCC(=O)Nc2ccccc2C(=O)N2CCCCC2)cc1	-4	-4	/	6	/	/	/	/
CCOC(=O)c1cc(C#N)c(SCC(=O)c2cc(C#N)c(SC)nc2C)[nH]c1=O	43*	2	i	-13	98*	15	17*	-4
COc1cc(-c2nc(S(=O)(=O)c3ccc(Cl)cc3)c(N3CCOCC3)o2)cc(OC)c1OC	-2	2	i	2	1	-3	/	/
O=C(COc1ccc(Cl)cc1)NN=C1CCCCCCC1	-6	-3	i	-7	29	4	/	/
COc1cc(/C=N/n2c(-c3n[nH]c4c3CCC4)n[nH]c2=S)ccc1O	47*	-2	i	-10	-54	-2	58*	2
CCc1ccc(-n2c(=O)c3ccccc3n3c(=S)[nH]nc23)cc1	61*	-5	i	-48	10	0	76*	-3
Cc1cccc(CSc2ncnc3nc[nH]c23)c1	0	1	i	-12	-14	0	/	/
Nc1c(C(=O)N2CCCCC2)sc(=S)n1-c1ccccc1	56*	1	i	37	86*	-3	27	/
Cc1cc(SC#N)cc(C)c1NC(=O)CCl	-4	-1	i	28	-15	8	/	/
C=C(C)C(=O)Nc1cccc(C2=NOC3(C2)C[C@@H](C(N)=O)N(C(=O)c2ccc(Cl)cc2)C3)c1 (stereo not given in full)	100*	28	/	/	26	/	90*	4
S=c1[nH]c2ccc(Cl)cc2[nH]1	41*	-1	i	-27	-3	4	81*	-3
Cc1cccc(N(CC(=O)N/N=C/c2ccc(C(=O)O)cc2)S(=O)(=O)c2ccccc2)c1C	-2	-1	/	-2	/	/	/	/
CCn1c(-c2cccc(Br)c2)n[nH]c1=S	47*	1	i	-15	51	-12	63*	3
O=C(Nc1nc(-c2ccccn2)cs1)c1cc2ccccc2o1	-1	-2	i	-20	-4	21	/	/
S=c1[nH]nc(-c2ccco2)n1/N=C/c1cccc(Cl)c1	32	-2	i	-41	-12	-6	/	/
COC(=O)Cc1sc(-c2ccccn2)nc1-c1ccccc1	49*	2	i	25	-35	2	41*	2
Cc1cc(C)c2c(=O)n(CC(=O)NC3CCCC3)sc2n1	51*	-2	i	30	-74	-4	83*	-1
CC(C)(C)c1ccc(C(=O)NCc2nnc(SCC(=O)NC3CCCCC3)o2)cc1	-7	-3	i	29	8	-18	/	/
CCOc1ccccc1NC(=O)CSc1nc(N)c(C#N)cc1C#N	-3	0	i	-10	14	12	/	/
S=c1[nH]nc(-c2ccco2)n1/N=C/c1c(Cl)cccc1Cl	43*	-6	i	-77	-148	2	71*	6

From PubChem
